# Results reported in article PMC7862700, “An all-to-all approach to the identification of sequence-specific readers for epigenetic DNA modifications on cytosine”.
# How the values were obtained:
# Experiment in all cases: DAPPL (digital affinity profiling via proximity ligation, sequencing); 10 mM Tris-HCl pH 7.5, 50 mM NaCl, 1 mM DTT, 4% glycerol, room temperature, 30 min; GST-TFs on glutathione beads, 16-mer random dsDNA library, 0.1% formaldehyde crosslink after washing; high values mean tight binding
# [1] = target: T1, FLI1 (Homo sapiens, UniProt Q01543 1-452); conditions: protein: recombinant; tags: N-terminal GST; dsDNA, one strand shown
# T1 sequence: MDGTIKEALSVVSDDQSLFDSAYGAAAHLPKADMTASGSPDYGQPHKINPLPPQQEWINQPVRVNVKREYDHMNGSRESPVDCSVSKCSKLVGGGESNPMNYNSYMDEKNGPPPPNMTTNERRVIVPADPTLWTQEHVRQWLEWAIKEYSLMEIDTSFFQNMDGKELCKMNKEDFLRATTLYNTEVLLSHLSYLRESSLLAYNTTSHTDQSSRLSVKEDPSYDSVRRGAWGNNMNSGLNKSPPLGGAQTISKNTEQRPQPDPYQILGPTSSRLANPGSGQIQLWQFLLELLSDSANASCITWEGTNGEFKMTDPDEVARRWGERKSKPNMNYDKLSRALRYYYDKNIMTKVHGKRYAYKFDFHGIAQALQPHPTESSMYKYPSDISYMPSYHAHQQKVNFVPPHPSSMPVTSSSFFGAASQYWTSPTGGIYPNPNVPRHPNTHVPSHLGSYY
# Summary of the method: (§1)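 Human transcription factors were made in yeast as GST fusions, captured on glutathione beads and barcoded with DNA. With a tag-only sample included, the pool was incubated with 200 nmole of a random double-stranded 16-mer DNA library in Tris/NaCl/DTT/glycerol buffer at room temperature for 30 min, then crosslinked with 0.1% formaldehyde after washing, ligated by proximity, amplified and sequenced. For binding signal, each hexamer's read frequency for a factor is divided by its frequency for the tag-only sample.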
# [2] = target: T2, ELK1 (Homo sapiens, UniProt P19419 1-428); conditions: protein: recombinant; tags: N-terminal GST; dsDNA, one strand shown
# T2 sequence: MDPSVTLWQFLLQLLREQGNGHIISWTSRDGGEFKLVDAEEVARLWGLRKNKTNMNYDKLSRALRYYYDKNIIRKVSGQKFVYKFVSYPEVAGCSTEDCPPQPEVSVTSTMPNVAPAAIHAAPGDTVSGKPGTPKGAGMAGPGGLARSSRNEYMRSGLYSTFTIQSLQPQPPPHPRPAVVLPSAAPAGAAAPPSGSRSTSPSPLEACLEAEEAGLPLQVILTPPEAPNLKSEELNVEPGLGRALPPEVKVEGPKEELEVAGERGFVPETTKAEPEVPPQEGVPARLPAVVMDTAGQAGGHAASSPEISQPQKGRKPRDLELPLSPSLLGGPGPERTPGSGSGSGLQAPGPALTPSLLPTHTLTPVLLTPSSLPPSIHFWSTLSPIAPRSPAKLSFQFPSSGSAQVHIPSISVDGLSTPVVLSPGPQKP
# Summary of the method: as §1
# [3] = target: T3, GABPA (Homo sapiens, UniProt Q06546 1-454); conditions: protein: recombinant; tags: N-terminal GST; dsDNA, one strand shown
# T3 sequence: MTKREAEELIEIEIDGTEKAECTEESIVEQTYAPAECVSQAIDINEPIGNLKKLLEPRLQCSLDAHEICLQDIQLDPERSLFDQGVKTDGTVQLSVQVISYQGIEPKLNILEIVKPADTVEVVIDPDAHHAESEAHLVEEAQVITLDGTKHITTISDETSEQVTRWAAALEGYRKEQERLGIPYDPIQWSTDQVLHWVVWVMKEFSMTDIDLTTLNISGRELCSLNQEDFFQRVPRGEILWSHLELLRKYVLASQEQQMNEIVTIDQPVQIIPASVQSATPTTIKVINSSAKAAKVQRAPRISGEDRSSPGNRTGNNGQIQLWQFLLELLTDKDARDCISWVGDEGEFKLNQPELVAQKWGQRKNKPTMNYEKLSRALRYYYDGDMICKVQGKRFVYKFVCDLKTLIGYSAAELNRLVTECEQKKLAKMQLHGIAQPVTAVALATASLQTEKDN
# Summary of the method: as §1
# [4] = target: T4, ERG (Homo sapiens, UniProt P11308 1-479); conditions: protein: recombinant; tags: N-terminal GST; dsDNA, one strand shown
# T4 sequence: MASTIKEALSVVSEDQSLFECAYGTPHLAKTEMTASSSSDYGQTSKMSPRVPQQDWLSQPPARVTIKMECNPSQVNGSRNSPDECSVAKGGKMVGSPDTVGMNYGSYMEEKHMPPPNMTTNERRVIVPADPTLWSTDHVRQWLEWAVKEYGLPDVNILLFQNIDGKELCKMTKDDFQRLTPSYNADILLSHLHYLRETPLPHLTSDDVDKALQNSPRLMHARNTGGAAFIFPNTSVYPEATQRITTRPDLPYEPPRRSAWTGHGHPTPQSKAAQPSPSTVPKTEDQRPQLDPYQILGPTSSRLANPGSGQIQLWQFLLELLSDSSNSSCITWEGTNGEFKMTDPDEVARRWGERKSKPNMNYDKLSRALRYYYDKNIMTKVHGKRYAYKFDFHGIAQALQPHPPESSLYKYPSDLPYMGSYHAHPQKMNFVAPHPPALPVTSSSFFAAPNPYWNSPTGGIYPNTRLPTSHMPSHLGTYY
# Summary of the method: as §1
# [5] = target: ELF1 (Homo sapiens, UniProt P32519 1-619); conditions: protein: recombinant; tags: N-terminal GST; dsDNA, one strand shown
# Summary of the method: as §1
# [6] = target: T5, EHF (Homo sapiens, UniProt Q9NZC4 1-300); conditions: protein: recombinant; tags: N-terminal GST; dsDNA, one strand shown
# T5 sequence: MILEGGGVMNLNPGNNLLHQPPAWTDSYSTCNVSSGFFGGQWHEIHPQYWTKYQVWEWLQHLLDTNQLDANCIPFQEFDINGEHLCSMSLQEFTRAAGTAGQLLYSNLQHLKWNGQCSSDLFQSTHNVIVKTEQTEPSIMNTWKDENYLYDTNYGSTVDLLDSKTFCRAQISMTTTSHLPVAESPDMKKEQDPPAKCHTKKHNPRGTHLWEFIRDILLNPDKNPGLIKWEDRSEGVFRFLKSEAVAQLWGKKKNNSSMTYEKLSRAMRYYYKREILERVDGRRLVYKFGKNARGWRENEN
# Summary of the method: as §1
# [7] = target: SPI1 (Homo sapiens, UniProt P17947 1-270); conditions: protein: recombinant; tags: N-terminal GST; dsDNA, one strand shown
# Summary of the method: as §1
# [8] = target: SPIB (Homo sapiens, UniProt Q01892 1-262); conditions: protein: recombinant; tags: N-terminal GST; dsDNA, one strand shown
# Summary of the method: as §1
# [9] = target: T6, ELK3 (Homo sapiens, UniProt P41970 1-407); conditions: protein: recombinant; tags: N-terminal GST; dsDNA, one strand shown
# T6 sequence: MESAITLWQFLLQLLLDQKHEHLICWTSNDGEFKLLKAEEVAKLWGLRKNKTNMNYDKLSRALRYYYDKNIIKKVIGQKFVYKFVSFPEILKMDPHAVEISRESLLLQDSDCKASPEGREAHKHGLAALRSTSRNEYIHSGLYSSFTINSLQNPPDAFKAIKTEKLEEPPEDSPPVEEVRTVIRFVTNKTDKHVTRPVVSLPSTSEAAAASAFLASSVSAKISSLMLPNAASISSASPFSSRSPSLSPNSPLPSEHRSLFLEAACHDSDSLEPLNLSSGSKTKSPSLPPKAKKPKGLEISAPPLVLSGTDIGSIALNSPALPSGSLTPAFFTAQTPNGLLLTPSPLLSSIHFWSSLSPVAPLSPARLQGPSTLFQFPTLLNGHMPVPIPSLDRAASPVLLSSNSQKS
# Summary of the method: as §1
# [10] = target: T7, FEV (Homo sapiens, UniProt Q99581 1-238); conditions: protein: recombinant; tags: N-terminal GST; dsDNA, one strand shown
# T7 sequence: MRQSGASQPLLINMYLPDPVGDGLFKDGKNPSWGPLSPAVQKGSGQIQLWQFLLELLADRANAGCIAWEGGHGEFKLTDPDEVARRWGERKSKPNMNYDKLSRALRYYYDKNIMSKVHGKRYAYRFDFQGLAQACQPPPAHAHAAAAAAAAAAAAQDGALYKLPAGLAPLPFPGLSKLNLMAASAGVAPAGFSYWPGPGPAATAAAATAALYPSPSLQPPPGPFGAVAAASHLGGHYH
# Summary of the method: as §1
# [11] = target: ETV5 (Homo sapiens, UniProt P41161 1-510); conditions: protein: recombinant; tags: N-terminal GST; dsDNA, one strand shown
# Summary of the method: as §1
# [12] = target: HSF1 (Homo sapiens, UniProt Q00613 1-529); conditions: protein: recombinant; tags: N-terminal GST; chain copies: 3; dsDNA, one strand shown
# Summary of the method: as §1
# [13] = target: T8, SPIC (Homo sapiens, UniProt Q8N5J4 1-248); conditions: protein: recombinant; tags: N-terminal GST; dsDNA, one strand shown
# T8 sequence: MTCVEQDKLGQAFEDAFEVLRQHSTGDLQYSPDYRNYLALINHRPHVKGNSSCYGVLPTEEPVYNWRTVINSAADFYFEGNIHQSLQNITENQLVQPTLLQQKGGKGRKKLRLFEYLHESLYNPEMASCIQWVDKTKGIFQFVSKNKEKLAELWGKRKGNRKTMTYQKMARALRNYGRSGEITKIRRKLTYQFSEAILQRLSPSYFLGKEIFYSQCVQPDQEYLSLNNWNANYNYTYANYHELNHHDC
# Summary of the method: as §1
# [14] = target: ELF4 (Homo sapiens, UniProt Q99607 1-663); conditions: protein: recombinant; tags: N-terminal GST; dsDNA, one strand shown
# Summary of the method: as §1
# [15] = target: T9, ELK4 (Homo sapiens, UniProt P28324-2 1-405); conditions: protein: recombinant; tags: N-terminal GST; dsDNA, one strand shown
# T9 sequence: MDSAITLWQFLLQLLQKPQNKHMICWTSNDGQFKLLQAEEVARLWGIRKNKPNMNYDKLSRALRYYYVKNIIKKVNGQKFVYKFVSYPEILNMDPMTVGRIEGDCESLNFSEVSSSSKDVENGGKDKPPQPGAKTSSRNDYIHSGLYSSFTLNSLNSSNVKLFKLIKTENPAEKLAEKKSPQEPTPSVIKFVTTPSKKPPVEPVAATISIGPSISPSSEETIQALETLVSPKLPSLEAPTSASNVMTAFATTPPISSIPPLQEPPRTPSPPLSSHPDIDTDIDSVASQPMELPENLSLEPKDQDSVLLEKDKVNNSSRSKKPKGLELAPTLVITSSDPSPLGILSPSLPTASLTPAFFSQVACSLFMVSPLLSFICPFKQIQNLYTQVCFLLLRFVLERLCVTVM
# Summary of the method: as §1
# [16] = target: T10, ETV2 (Homo sapiens, UniProt O00321 1-342); conditions: protein: recombinant; tags: N-terminal GST; dsDNA, one strand shown
# T10 sequence: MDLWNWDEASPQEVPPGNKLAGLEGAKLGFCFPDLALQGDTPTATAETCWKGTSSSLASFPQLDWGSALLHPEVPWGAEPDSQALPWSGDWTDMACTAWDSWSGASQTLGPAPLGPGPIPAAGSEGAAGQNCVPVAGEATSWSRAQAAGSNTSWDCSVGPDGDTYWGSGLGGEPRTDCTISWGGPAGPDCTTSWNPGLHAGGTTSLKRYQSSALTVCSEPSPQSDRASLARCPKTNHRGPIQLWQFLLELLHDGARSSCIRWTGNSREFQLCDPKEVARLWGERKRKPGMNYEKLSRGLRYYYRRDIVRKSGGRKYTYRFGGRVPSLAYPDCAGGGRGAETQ
# Summary of the method: as §1
# [17] = target: T11, ELF3 (Homo sapiens, UniProt P78545 1-371); conditions: protein: recombinant; tags: N-terminal GST; dsDNA, one strand shown
# T11 sequence: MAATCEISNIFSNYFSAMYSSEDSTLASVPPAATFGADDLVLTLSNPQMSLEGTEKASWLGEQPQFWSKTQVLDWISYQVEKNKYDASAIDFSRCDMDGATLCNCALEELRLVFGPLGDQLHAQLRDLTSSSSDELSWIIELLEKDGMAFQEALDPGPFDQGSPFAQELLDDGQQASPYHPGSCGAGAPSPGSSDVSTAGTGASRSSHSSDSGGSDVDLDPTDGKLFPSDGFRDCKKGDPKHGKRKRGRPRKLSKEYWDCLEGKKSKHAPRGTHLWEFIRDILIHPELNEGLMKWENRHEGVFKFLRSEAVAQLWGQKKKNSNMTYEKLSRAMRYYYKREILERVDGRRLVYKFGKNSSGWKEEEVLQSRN
# Summary of the method: as §1
# [18] = target: CRX (Homo sapiens, UniProt O43186 1-299); conditions: protein: recombinant; tags: N-terminal GST; dsDNA, one strand shown
# Summary of the method: as §1
# [19] = target: ETV1 (Homo sapiens, UniProt P50549 1-477); conditions: protein: recombinant; tags: N-terminal GST; dsDNA, one strand shown
# Summary of the method: as §1
# Sequence of HSF1 (Q00613 whole entry): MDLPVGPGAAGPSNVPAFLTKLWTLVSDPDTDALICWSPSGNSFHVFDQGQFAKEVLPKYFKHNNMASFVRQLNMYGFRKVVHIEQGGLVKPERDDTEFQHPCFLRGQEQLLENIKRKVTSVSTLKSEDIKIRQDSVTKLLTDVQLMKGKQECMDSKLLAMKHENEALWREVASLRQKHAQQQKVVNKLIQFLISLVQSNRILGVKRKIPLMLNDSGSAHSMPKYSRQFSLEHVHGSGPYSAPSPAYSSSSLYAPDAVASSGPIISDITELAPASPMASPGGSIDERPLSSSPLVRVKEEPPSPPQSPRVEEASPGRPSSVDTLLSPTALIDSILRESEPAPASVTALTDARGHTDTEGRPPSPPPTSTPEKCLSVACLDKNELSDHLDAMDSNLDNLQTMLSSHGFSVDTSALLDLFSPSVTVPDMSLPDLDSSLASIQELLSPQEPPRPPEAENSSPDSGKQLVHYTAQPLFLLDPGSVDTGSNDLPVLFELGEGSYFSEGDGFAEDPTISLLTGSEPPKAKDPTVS
# Sequence of ETV5 (P41161 whole entry): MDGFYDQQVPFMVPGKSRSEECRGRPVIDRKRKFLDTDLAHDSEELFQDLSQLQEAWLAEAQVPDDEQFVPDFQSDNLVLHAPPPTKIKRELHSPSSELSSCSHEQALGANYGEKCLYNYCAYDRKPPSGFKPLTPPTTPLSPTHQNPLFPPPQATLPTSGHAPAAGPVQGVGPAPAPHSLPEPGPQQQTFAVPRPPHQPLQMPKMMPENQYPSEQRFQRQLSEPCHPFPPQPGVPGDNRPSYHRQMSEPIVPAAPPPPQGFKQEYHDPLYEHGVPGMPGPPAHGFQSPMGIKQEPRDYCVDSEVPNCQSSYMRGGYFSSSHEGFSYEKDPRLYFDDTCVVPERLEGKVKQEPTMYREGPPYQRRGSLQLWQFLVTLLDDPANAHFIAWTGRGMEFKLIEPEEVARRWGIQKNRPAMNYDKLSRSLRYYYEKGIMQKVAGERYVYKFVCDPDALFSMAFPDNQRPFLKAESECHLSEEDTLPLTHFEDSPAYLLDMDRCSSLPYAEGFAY
# Sequence of SPIB (Q01892 whole entry): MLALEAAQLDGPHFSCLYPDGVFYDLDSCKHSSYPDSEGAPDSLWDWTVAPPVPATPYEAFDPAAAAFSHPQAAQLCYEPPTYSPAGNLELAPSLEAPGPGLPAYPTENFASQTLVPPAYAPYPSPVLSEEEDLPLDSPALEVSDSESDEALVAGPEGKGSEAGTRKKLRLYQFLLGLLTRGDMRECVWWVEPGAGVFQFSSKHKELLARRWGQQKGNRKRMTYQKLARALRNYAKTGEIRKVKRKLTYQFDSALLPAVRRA
# Sequence of ELF1 (P32519 whole entry): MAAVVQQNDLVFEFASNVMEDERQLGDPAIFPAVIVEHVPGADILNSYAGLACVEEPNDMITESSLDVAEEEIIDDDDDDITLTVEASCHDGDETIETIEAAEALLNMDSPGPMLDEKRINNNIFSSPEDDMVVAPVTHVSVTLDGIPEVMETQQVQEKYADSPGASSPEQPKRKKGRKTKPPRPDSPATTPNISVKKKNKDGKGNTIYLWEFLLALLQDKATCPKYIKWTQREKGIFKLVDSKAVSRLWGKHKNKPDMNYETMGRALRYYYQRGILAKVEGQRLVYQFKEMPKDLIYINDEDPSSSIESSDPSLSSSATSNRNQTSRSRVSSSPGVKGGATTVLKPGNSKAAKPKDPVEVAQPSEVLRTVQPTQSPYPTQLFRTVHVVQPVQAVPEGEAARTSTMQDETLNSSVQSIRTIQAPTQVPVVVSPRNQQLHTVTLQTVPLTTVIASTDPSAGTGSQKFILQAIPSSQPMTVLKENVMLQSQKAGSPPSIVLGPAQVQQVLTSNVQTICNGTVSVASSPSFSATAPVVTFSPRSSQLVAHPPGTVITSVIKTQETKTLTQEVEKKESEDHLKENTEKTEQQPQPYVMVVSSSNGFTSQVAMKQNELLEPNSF
# Sequence of ETV1 (P50549 whole entry): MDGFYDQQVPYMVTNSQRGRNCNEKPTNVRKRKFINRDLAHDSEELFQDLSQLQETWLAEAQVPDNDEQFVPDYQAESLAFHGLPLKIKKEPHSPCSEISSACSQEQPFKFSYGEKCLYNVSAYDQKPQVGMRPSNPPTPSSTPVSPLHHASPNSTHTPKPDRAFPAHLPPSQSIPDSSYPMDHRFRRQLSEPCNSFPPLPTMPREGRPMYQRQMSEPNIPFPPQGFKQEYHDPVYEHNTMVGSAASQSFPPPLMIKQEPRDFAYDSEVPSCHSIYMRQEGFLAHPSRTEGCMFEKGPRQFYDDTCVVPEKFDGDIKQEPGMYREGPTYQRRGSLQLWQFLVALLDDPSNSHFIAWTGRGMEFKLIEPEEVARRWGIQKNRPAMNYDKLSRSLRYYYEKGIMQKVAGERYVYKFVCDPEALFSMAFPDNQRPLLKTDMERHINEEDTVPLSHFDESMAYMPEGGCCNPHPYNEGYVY
# Sequence of ELF4 (Q99607 whole entry): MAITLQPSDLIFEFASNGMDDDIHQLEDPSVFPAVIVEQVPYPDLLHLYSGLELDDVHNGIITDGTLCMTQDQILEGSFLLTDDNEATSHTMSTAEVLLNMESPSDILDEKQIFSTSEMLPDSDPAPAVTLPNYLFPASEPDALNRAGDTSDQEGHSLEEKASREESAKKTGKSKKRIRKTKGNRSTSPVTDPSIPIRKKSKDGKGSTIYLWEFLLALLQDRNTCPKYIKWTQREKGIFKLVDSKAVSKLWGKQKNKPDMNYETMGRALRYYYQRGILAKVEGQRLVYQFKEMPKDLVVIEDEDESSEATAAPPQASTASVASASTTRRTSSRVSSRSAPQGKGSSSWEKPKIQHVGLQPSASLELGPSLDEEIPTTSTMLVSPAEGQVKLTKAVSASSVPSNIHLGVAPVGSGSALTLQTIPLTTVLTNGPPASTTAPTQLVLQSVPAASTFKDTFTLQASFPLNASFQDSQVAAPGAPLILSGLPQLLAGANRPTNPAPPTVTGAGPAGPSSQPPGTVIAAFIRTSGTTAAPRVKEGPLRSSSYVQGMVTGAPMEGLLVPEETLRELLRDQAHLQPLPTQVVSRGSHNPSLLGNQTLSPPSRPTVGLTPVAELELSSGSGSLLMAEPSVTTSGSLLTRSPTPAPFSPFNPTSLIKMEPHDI
# Sequence of CRX (O43186 whole entry): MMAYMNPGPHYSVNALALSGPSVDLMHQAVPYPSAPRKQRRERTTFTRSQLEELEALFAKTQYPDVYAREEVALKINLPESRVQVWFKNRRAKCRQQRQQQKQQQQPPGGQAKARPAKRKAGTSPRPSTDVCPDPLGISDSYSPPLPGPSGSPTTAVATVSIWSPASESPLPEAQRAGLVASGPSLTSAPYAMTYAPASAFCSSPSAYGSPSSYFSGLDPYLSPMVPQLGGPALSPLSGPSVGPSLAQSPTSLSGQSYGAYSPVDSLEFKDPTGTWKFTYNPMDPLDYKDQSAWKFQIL
sequence,measurement,setting,value
ATCAAC,binding signal,[1],"1.12 fold enrichment (6-mer frequency, TF over GST control)"
same,binding signal,[2],"1.19 fold enrichment (6-mer frequency, TF over GST control)"
same,binding signal,[3],"1.19 fold enrichment (6-mer frequency, TF over GST control)"
same,binding signal,[4],"1.07 fold enrichment (6-mer frequency, TF over GST control)"
same,binding signal,[5],"1.13 fold enrichment (6-mer frequency, TF over GST control)"
same,binding signal,[6],"1.12 fold enrichment (6-mer frequency, TF over GST control)"
same,binding signal,[7],"1.08 fold enrichment (6-mer frequency, TF over GST control)"
same,binding signal,[8],"1.1 fold enrichment (6-mer frequency, TF over GST control)"
same,binding signal,[9],"1.21 fold enrichment (6-mer frequency, TF over GST control)"
same,binding signal,[10],"1.13 fold enrichment (6-mer frequency, TF over GST control)"
same,binding signal,[11],"1.04 fold enrichment (6-mer frequency, TF over GST control)"
same,binding signal,[12],"1.02 fold enrichment (6-mer frequency, TF over GST control)"
same,binding signal,[13],"1.03 fold enrichment (6-mer frequency, TF over GST control)"
same,binding signal,[14],"1.09 fold enrichment (6-mer frequency, TF over GST control)"
same,binding signal,[15],"1.14 fold enrichment (6-mer frequency, TF over GST control)"
same,binding signal,[16],"1.18 fold enrichment (6-mer frequency, TF over GST control)"
same,binding signal,[17],"1.08 fold enrichment (6-mer frequency, TF over GST control)"
same,binding signal,[18],"1.25 fold enrichment (6-mer frequency, TF over GST control)"
same,binding signal,[19],"1.1 fold enrichment (6-mer frequency, TF over GST control)"
